The list is not random: actives were taken first. Their share in the collection is about 2.2%.
Abeta rescue: qHTS for compounds that reverse cellular toxicity of Amyloid beta (A-beta) peptide in yeast: Primary Screen; yeast expressing A-beta42, growth rescue, OD600, 48 h; response scale: 0% DMSO, 100% iron-clioquinol control; Potency, µM (doses to about 46.1 µM), most hits filed as activators; hit rate 0.063% among 410,000; AID 1347071, 2019; also: nearly all actives have a fitted effect of over 55% in size
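Yeast growth medium received pinned compounds, then yeast cells expressing toxic A-beta were added; plates incubated at 30 C for 48 hr. Growth read as absorbance at 600 nm, normalized to DMSO and equimolar FeCl3 plus clioquinol controls.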
FUS suppressor: qHTS for Suppressors of FUS Proteinopathy: Primary screen using FUS-linked yeast assay; Potency, µM (series often up to 76.6 µM), actives largely listed as activators; S. cerevisiae FUS-expressing, growth rescue, OD600, 24 h; hit rate 0.24% among 390,000;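 also: plate controls were DMSO vehicle for no effect and reference control for full effect; nearly all actives have a fitted effect of over 55% in size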
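Quantitative HTS measuring growth restoration of FUS-toxic yeast. Galactose-induced cells (OD 0.005) were exposed 24hr at 30C to compounds at several concentrations, then absorbance at 600 nm was recorded.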
TDP43 rescue: qHTS of TDP-43 Inhibitors. TDP-43 expressing yeast growth rescue, BacTiter-Glo, 24 h. Potency, µM (titrated, usually from 46.1 µM), without a hit: top-dose growth rescue (activation), most hits filed as activators. hit rate 1.8% among 410,000. AID 652104, 2013; also: % of control where 0% means no effect; nearly all actives have a fitted effect of over 50% in size
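Growth rescue of TDP-43-toxic yeast measured as ATP luminescence (BacTiter-Glo). Cells grown to mid-log in raffinose, induced in galactose at OD600=0.02, exposed to compound 24 hr at 30 deg C.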
Mito fusion yeast: qHTS Assay for Small Molecule Inhibitors of Mitochondrial Division or Activators of Mitochondrial Fusion; S. cerevisiae fusion-defective mutant growth rescue, CellTiterGlo 48 h; Potency, µM (series often up to 46.1 µM), without a hit: at the top dose growth rescue (activation), usual class: activators; hit rate 0.23% among 320,000; AID 485298, 2010; also: % of control where 0% means no effect; nearly all actives have a fitted effect of over 45% in size
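Compounds are tested for their ability to restore growth of mitochondrial fusion-defective yeast strains at non-permissive 37C in YPEG medium over 48 hours. Viability is quantified by luciferase luminescence.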
aSyn rescue: qHTS of alpha-syn Inhibitors; hit rate 0.14% among 370,000; AID 652106, 2013; Yeast expressing alpha-synuclein, growth rescue, BacTiter-Glo, 24 h; Potency, µM (titrated, usually from 46.1 µM), for the others: at the highest dose growth rescue (activation), hits mostly activators; also: % of control where 0% means no effect; nearly all actives have a fitted effect of over 65% in size
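Galactose-induced alpha-syn yeast (OD600=0.02, raffinose-pregrown) + pinned cpd, 24 hr, 30 deg C; growth by BacTiter-Glo luminescence. Growth restoration scores as activation.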
Starred values were filed as active, the others as inactive; [ ] = dose if it differs, or a comment. Calls follow the shape of the dose curve; as a rule, active = well fitted curve in the direction sought with a large enough effect; inconclusive = small, poorly fitted or top-dose-only effect, or another doubt; inactive = no such curve, though single readings can be large; an effect the other way counts as inactive or inconclusive. Potency is read from the fitted curve at half-maximal effect.

Cc1nc(NC(=O)c2ccccc2)sc1C was read as Abeta rescue inactive, FUS suppressor inactive, TDP43 rescue -19.9%, Mito fusion yeast -9.7% and aSyn rescue -5.6%.
`CC(Cc1cccs1)NC(=S)Nc1ccccc1` (stereo not given) gave Abeta rescue 11.2µM*, FUS suppressor inactive, TDP43 rescue -10.7%[0.397 µM], Mito fusion yeast -9.0% and aSyn rescue 0.9%.
Screening Cc1cccc(NC(=O)CN2C(=O)NC3(CCCC3)C2=O)n1 returned Abeta rescue inactive, FUS suppressor inactive, TDP43 rescue -13.6%, Mito fusion yeast -1.8% and aSyn rescue 2.1%.
Screening COc1cc(-c2nnc(SCC(=O)N3c4ccccc4Sc4ccccc43)o2)cc(OC)c1OC returned Abeta rescue inactive, FUS suppressor inactive, TDP43 rescue 6.9%, Mito fusion yeast 5.9% and aSyn rescue 22.8%.
Screening COc1ccc(C(O)c2nc(-c3cccc(C(=O)O)c3)cs2)cc1 (stereo not given) returned Abeta rescue inactive, FUS suppressor inactive, TDP43 rescue 11.0% and aSyn rescue 5.1%.
Screening CCS(=O)(=O)n1nc(-c2ccc(Cl)cc2)nc1SCc1ccccc1 returned Abeta rescue inactive, TDP43 rescue -48.1%, Mito fusion yeast 23.1% and aSyn rescue -40.9%.
`N=c1nc(N)nc2n1NC(c1ccc(F)cc1)=CS2` gave Abeta rescue inactive, FUS suppressor inactive, TDP43 rescue 11.2µM*, Mito fusion yeast -31.1% and aSyn rescue 12.6µM*.
For Cc1ccc(-c2nc3ccc(C)cn3c2Cc2cccc(Cl)c2)cc1 the results were Abeta rescue inactive, FUS suppressor inactive, TDP43 rescue 21.3% and aSyn rescue -0.5%.
For COc1cccc(S(=O)(=O)Nc2ccc(C(O)(C(F)(F)F)C(F)(F)F)cc2)c1 the results were Abeta rescue inactive, FUS suppressor inactive, TDP43 rescue 24.9% and aSyn rescue -3.2%.
`O=C(CCCCn1c(=O)c2ccccc2n(CC(=O)Nc2cccc(F)c2)c1=O)NCc1ccccc1Cl` gave Abeta rescue inactive, FUS suppressor inactive and TDP43 rescue 10.7%.
Screening CN(C)S(=O)(=O)Oc1ccsc1C(=O)Nc1ccc(Cl)cc1 returned Abeta rescue inactive, FUS suppressor inactive, TDP43 rescue 14.1µM*, Mito fusion yeast 4.8% and aSyn rescue -0.4%.
C/C=C/c1ccc(O)c(OC)c1 was read as Abeta rescue inactive, FUS suppressor inactive, TDP43 rescue -9.4%, Mito fusion yeast -2.4% and aSyn rescue -1.0%.
`COc1ccc(Br)c(Cn2c(C)c(C(=O)NCCC#N)sc2=O)c1` gave Abeta rescue inactive, FUS suppressor inactive, TDP43 rescue 14.8% and aSyn rescue 7.4%.
Screening Cc1cnn(C(=S)NCCc2ccccc2)c1 returned Abeta rescue inactive, FUS suppressor inactive, TDP43 rescue 11.2µM*, Mito fusion yeast -5.9% and aSyn rescue -10.7%.
Screening CCOC(=O)Nc1ccc(Oc2ccccc2)cc1 returned Abeta rescue inactive, FUS suppressor inactive, TDP43 rescue 11.2µM*, Mito fusion yeast 6.2% and aSyn rescue -1.4%.
Screening O=C(NCc1ccccc1)C1Nc2ccc(OC(F)(F)F)cc2C2C=CCC12 (stereo not given) returned Abeta rescue inconclusive, FUS suppressor inactive, TDP43 rescue 22.4µM* and aSyn rescue 1.4%.
For CCCc1nc2sc3ccccc3c(=O)c2c(=O)n1Cc1ccccc1 the results were Abeta rescue inactive, FUS suppressor inactive, TDP43 rescue -12.5% and aSyn rescue -23.5%.
`Cc1cccc(CN2C(=O)[C@@H]3Cc4c([nH]c5ccccc45)C(C)(C)N3C2=O)c1` gave Abeta rescue 7.94µM* and FUS suppressor inactive.
`Cc1ccc2nc(-c3ccc(C)c(NC(=O)COc4ccc(Br)cc4)c3)oc2c1` gave aSyn rescue -0.4%.
COc1ccc(CCNC(=O)CCN2C(=O)COc3ccc(C)cc32)cc1OC was read as Abeta rescue inactive, FUS suppressor inconclusive, TDP43 rescue 8.91µM*, Mito fusion yeast -1.3% and aSyn rescue 0.7%.
O=C1CCC[C@H]2C[C@H](NCc3ccccc3Cl)CC[C@]23CCCN13 was read as FUS suppressor inactive.
Screening Cc1cccc(N2CCN(C(=O)c3oc(=O)c4ccccc4c3-c3ccccc3)CC2C)c1 (stereo not given) returned Abeta rescue inactive, FUS suppressor inconclusive and TDP43 rescue 12.6µM*.
`O=C(COC(=O)Cc1c[nH]c2ccccc12)Nc1cc(S(=O)(=O)N2CCOCC2)ccc1Cl` gave Abeta rescue inactive, FUS suppressor 35.5µM*, TDP43 rescue 10.4% and aSyn rescue 1.2%.
For CC1(C(=O)NCc2ccc(Cl)cc2)CCN1C(=O)Cc1cccc2ccccc12 (stereo not given) the results were Abeta rescue inactive, FUS suppressor inactive, TDP43 rescue 35.5µM* and aSyn rescue inconclusive.
`Cn1nc(-c2ccccc2)c(-c2ccccc2)c(C(=O)Nc2ccccc2C(N)=O)c1=O` gave Abeta rescue inactive, FUS suppressor inactive and TDP43 rescue -7.7%.
For Clc1ccccc1Nc1ncnc2c1nnn2Cc1ccccc1 the results were Abeta rescue inactive, FUS suppressor inactive, TDP43 rescue -8.1%, Mito fusion yeast -1.7% and aSyn rescue -6.0%.
For Cc1ccc(CNC(=O)c2ccc(-c3nc(CN4CCc5ccccc54)c(C)o3)cc2)cc1 the results were Abeta rescue inactive, FUS suppressor inactive, TDP43 rescue 16.5% and aSyn rescue -0.4%.
Screening COc1ccc(C(O)(CCN2CCOCC2)c2ccccc2)cc1 (stereo not given) returned Abeta rescue inactive, FUS suppressor inactive, TDP43 rescue -5.8%, Mito fusion yeast -0.8% and aSyn rescue 7.7%.
`Oc1ccc2ccccc2c1/C=C/c1ccc2c(Br)cc(Br)c(O)c2n1` gave Abeta rescue inactive, TDP43 rescue 15.8µM* and aSyn rescue inconclusive.
Screening COc1ccccc1N1CCN(S(=O)(=O)CCNC(=O)COc2ccc(C(C)C)cc2)CC1 returned Abeta rescue inconclusive, FUS suppressor inconclusive and TDP43 rescue 15.8µM*.
`Cc1ccc(C2=CC(c3ccccc3)n3ncnc3N2)c(C)c1` (stereo not given) gave Abeta rescue inconclusive, FUS suppressor inactive, TDP43 rescue inconclusive and aSyn rescue 9.9%.
Screening Cn1c(-c2c(N)n(CCc3ccccc3)c3nc4ccccc4nc23)nc2ccccc21 returned Abeta rescue inactive, FUS suppressor inconclusive, TDP43 rescue 7.4%, Mito fusion yeast 24.4% and aSyn rescue -16.8%.
COc1ccc(C(=O)COC(=O)c2cc([N+](=O)[O-])ccc2N2CCOCC2)c(OC)c1 was read as Abeta rescue inactive, TDP43 rescue inconclusive, Mito fusion yeast -23.4% and aSyn rescue 0.0%.
